Holding throughout (assay): qHTS profiling for inhibitors of Plasmodium falciparum proliferation (AID 504749); further: nearly all actives have a fitted effect of over 60% in size
Details in all cases: P. falciparum in erythrocytes, SYBR Green DNA, 72 h; series mostly up to 28.7 µM

For one test, the system named is ICS. The procedure, abridged: (§1)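 Parasite proliferation within erythrocytes, 72 h exposure. Endpoint: SYBR Green I fluorescence after overnight lysis at room temperature. Controls: 0.29 uM artemisinin, DMSO.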
The next test concerns JCK. The method in brief: as §1
The test system of another test is N140. The procedure, abridged: as §1
The subject of another test is P93_24. The procedure, abridged: as §1
For a further test, the system named is P94_40. The procedure, abridged: as §1
The next test concerns PAD. The method in brief: as §1
The subject of another test is PC15. The method in brief:
as §1

The next test has as its system PC26. The method in brief: as §1
The test system of the next test is PC49. The method in brief: as §1
The test system of the next test is SC27B. The procedure, abridged: as §1

Inconclusive results are not listed. Active and inactive are the calls of the source. The call rests on the fitted dose curve; in most records, active means well fitted inhibition curve with a large enough effect; inconclusive means small, poorly fitted or top-dose-only effect; inactive means flat fitted curve, though single readings scatter.
Potency means the concentration at half of the fitted maximal effect.

As for `OC[C@@H](O)[C@@H](O)[C@H](O)[C@H](O)CO`, the Potency entry in the test on ICS, in the test on JCK, in the test with N140, in the test on P93_24, in the test with P94_40 and in the test with PAD was “inactive” each time. For the same compound, the Potency entry in the test with PC15, in the test with PC26, in the test on PC49 and with SC27B was “inactive” in each case.
`COc1ccc(C(=O)NCc2ccc(OCCN(C)C)cc2)cc1OC`: the Potency entry with ICS, in the test on JCK, with N140, in the test on P93_24, with P94_40 and with PAD was “inactive” in each case. Also, the Potency entry in the test with PC15, with PC26, in the test with PC49 and in the test on SC27B was “inactive” in each case.
For the compound `CC(=O)Nc1ccc(C(=O)O)cc1`, the Potency result with ICS, in the test with JCK, with N140, in the test with P93_24, in the test on P94_40 and with PAD was “inactive” throughout. Also, the Potency result in the test with PC15, with PC26, with PC49 and in the test with SC27B was “inactive” each time.
Turning to `CCCCC1(COC(=O)CCC(=O)O)C(=O)N(c2ccccc2)N(c2ccccc2)C1=O`, the Potency entry with ICS, in the test with JCK, in the test with N140, in the test with P93_24, with P94_40 and with PAD was “inactive” each time. Further, the Potency result with PC15, in the test with PC26, with PC49 and in the test on SC27B was “inactive” throughout.
Turning to `O=C(O)Cc1ccc(CCNS(=O)(=O)c2ccc(Cl)cc2)cc1`, the Potency result in the test on ICS, in the test on JCK, with N140, in the test on P93_24, with P94_40 and in the test with PAD was “inactive” in each case. In addition, the Potency result in the test with PC15, in the test on PC26, in the test on PC49 and in the test with SC27B was “inactive” throughout.
`Cn1c(=O)c2c(ncn2CCO)n(C)c1=O`: the Potency result with ICS, with JCK, in the test on N140, in the test with P93_24, in the test with P94_40 and in the test on PAD was “inactive” throughout. Further, the Potency entry in the test on PC15, with PC26, in the test on PC49 and with SC27B was “inactive” in each case.
Consider `O=c1[nH]c(=O)c2ccccc2o1`, for which the Potency entry with ICS, in the test on JCK, with N140, in the test on P93_24, with P94_40 and in the test with PAD was “inactive” in each case. Besides, the Potency result in the test on PC15, with PC26, in the test with PC49 and with SC27B was “inactive” each time.
With `CN1C(C)(C)CCCC1(C)C`, the Potency result in the test with ICS, in the test with JCK, in the test on N140, with P93_24, with P94_40 and in the test with PAD was “inactive” in each case. For the same compound, the Potency entry in the test with PC15, in the test with PC26, with PC49 and in the test on SC27B was “inactive” throughout.
For the compound `CCCCCCCCCCOc1cc2c(=O)c(C(=O)OCC)c[nH]c2cc1OCC`, the Potency with ICS is 3.2 nM (active); in the test on JCK, 35.5 nM (active); in the test with N140 it was 2.2 nM (active); in the test on P93_24, 3.2 nM (active); in the test with P94_40, 3.2 nM (active); in the test with PAD, 3.5 nM (active). Besides, the Potency in the test with PC15 was 6.3 nM (active); with PC49, 7.9 nM (active); in the test on SC27B, 2.5 nM (active).
Regarding `Cc1c(Cn2ccnc2)c2ccccc2n1CCC(=O)O`, the Potency result in the test with ICS, in the test with JCK, in the test on N140, in the test on P93_24, with P94_40 and in the test with PAD was “inactive” throughout. The Potency result in the test on PC15, in the test with PC26, with PC49 and in the test on SC27B was “inactive” throughout.
As to `Cc1c(I)c(=O)n(-c2ccccc2)n1C`, the Potency result in the test on ICS, with JCK, in the test with N140, in the test with P93_24, with P94_40 and in the test with PAD was “inactive” in each case. The Potency result in the test with PC15, with PC26, with PC49 and with SC27B was “inactive” in each case.
`O=C1c2ccccc2S(=O)(=O)N1CCCCN1CCN(c2ncccn2)CC1`: the Potency entry in the test with ICS, in the test on JCK, in the test on N140, in the test on P93_24, in the test on P94_40 and in the test on PAD was “inactive” in each case. Besides, the Potency result with PC15, in the test on PC26, with PC49 and in the test on SC27B was “inactive” in each case.
For `CCN(CC)C(=O)c1cccc(C)c1`, the Potency result with ICS, in the test with JCK, in the test with N140, in the test on P93_24, with P94_40 and in the test on PAD was “inactive” in each case. Further, the Potency result in the test on PC15, in the test with PC26, with PC49 and in the test on SC27B was “inactive” each time.
On to `Cc1ccc(S(=O)(=O)NC(=O)NC2CCCCCCC2)cc1`, for which the Potency entry in the test with ICS, in the test with JCK, in the test on N140, in the test with P93_24, in the test on P94_40 and in the test on PAD was “inactive” throughout. Moreover, the Potency result in the test on PC15, in the test on PC26, with PC49 and in the test with SC27B was “inactive” in each case.
For `CCCCCC(N)=O`, the Potency result in the test on ICS, with JCK, in the test on N140, in the test on P93_24, in the test with P94_40 and in the test on PAD was “inactive” throughout. Further, the Potency entry in the test on PC15, with PC26, with PC49 and in the test on SC27B was “inactive” each time.
With `O=C(O)c1ccc[n+]([O-])c1`, the Potency result with ICS, in the test on JCK, in the test with N140, in the test on P93_24, in the test with P94_40 and in the test with PAD was “inactive” each time. Further, the Potency entry in the test with PC15, with PC26, in the test with PC49 and in the test on SC27B was “inactive” in each case.
Regarding `O=C(O)CCCCC1CCSS1` (configuration not stated), the Potency entry in the test on ICS, in the test on JCK, in the test with N140, with P93_24, in the test on P94_40 and with PAD was “inactive” throughout. Moreover, the Potency entry in the test with PC15, in the test with PC26, in the test on PC49 and with SC27B was “inactive” in each case.
Consider `CC(=O)Oc1cccc(O)c1`, for which the Potency result with ICS, in the test on JCK, in the test on N140, in the test on P94_40, with PAD and with PC15 was “inactive” in each case. In addition, the Potency result with PC26, in the test with PC49 and in the test with SC27B was “inactive” throughout.
Consider `CCCCCC(C)N` (configuration not stated), for which the Potency with ICS is 5010 nM (active). The Potency result in the test with JCK, with PC15, in the test on PC26, in the test on PC49 and in the test with SC27B was “inactive” each time.
For the compound `CCCCCCCCCCC(CO)CCCCCCCC` (configuration not stated), the Potency with ICS is 8910 nM (active). Moreover, the Potency entry in the test on JCK, in the test with N140, in the test with P94_40, in the test on PAD, in the test with PC15 and in the test with PC26 was “inactive” each time. For the same compound, the Potency result in the test with PC49 and in the test with SC27B was “inactive” throughout.
Consider `NC(=O)CCCCC1CCSS1` (configuration not stated), for which the Potency entry in the test with JCK, in the test on N140, with PC15, in the test with PC49 and in the test with SC27B was “inactive” in each case.
As to `NC(=O)c1ccc([N+](=O)[O-])cc1Cl`, in the test with ICS, the Potency was 4470 nM (active). Moreover, the Potency result in the test with JCK, in the test on P94_40, with PC49 and in the test with SC27B was “inactive” in each case.
As to `O=C(O)Cn1c(C(=O)Nc2nc(-c3ccccc3Cl)cs2)cc2ccccc21`, the Potency result in the test with JCK, in the test with N140, in the test on P93_24, with P94_40, in the test with PAD and in the test with PC15 was “inactive” throughout. Also, the Potency entry with PC26, in the test with PC49 and in the test with SC27B was “inactive” in each case.

The values above are taken from PubChem BioAssay (NCATS).
